# In PubChem BioAssay (NCATS):
# Inconclusive results are not listed. Activity calls are given as the source filed them. Unless noted, calls follow the shape of the dose curve; as a rule, active = well fitted inhibition curve with a large enough effect; inconclusive = small, poorly fitted or top-dose-only effect; inactive = flat fitted curve, though single readings scatter.
# Biological target: DNA polymerase III PolC-type (Bacillus subtilis (strain 168)) (UniProt P13267)
# Test: qHTS Validation Assay for the Inhibitors of DNA Replication in Gram-Positive Bacteria (AID 485295); also: potency is read from the fitted curve at half-maximal effect;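 as to activity change, negative = inhibition: reconstituted holoenzyme with PolC plus beta clamp SSB and primase; PicoGreen fluorescence of double-stranded DNA made on primed circular M13 template; 0% = DMSO wells and -100% = EDTA-quenched background wells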
# Conditions: Gram-positive bacterial DNA replication assay; series mostly up to 57.1 µM; activity change, negative = inhibition: at the top concentration
# How it was run: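 PicoGreen fluorescence (ex 480–485/em 535–540 nm) reports dsDNA synthesized on ssM13Gori template with dNTPs/NTPs. Enzyme: holoenzyme rebuilt from purified PolC, beta subunit, SSB and primase. Compound preincubated before substrate addition; RT throughout.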
# Chain of DNA polymerase III PolC-type (Bacillus subtilis (strain 168)) (P13267 whole entry, looked up): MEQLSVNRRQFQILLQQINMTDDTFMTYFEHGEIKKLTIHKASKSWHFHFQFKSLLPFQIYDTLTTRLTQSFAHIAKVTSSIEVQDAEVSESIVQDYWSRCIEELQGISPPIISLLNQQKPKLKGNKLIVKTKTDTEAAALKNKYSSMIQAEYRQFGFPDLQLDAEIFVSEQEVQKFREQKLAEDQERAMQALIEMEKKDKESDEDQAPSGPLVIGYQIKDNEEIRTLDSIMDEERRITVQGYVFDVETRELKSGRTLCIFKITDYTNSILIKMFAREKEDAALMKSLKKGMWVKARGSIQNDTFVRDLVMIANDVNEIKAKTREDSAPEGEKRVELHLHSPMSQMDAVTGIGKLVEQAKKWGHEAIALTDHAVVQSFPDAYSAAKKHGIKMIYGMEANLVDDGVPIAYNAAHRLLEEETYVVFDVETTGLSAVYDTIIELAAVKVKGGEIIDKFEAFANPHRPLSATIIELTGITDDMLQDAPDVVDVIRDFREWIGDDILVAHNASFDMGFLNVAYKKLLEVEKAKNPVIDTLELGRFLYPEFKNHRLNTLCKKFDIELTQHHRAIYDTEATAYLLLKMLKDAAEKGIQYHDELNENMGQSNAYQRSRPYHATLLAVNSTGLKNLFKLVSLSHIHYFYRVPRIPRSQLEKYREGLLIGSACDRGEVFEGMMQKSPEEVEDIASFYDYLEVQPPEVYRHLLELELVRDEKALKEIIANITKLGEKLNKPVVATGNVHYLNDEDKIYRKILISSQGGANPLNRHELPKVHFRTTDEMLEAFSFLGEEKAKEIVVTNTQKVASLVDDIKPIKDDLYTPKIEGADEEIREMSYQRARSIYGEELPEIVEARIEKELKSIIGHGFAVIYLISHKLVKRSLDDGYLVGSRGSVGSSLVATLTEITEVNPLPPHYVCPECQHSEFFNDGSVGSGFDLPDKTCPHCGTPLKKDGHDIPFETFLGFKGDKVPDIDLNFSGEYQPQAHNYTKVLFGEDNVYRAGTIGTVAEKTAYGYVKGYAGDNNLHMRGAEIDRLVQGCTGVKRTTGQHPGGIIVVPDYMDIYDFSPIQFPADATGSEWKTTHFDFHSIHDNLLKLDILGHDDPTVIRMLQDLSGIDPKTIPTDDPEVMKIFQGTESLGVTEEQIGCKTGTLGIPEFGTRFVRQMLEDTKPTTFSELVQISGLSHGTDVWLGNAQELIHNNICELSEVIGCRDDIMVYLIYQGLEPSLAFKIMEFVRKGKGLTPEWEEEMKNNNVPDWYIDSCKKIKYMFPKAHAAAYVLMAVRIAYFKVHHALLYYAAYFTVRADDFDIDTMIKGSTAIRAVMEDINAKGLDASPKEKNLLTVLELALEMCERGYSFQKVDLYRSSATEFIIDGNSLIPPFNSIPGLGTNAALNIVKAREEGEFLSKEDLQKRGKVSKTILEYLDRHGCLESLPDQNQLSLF
Structure (SMILES),"activity change, negative = inhibition",Potency
CC(O)(CS(=O)(=O)c1ccc(F)cc1)C(=O)Nc1ccc(C#N)c(C(F)(F)F)c1 (stereo not drawn),-1.81% (inactive),
Cc1cc2c(C(C)C)c(O)c(O)c(C=O)c2c(O)c1-c1c(C)cc2c(C(C)C)c(O)c(O)c(C=O)c2c1O,,10.6 µM (active)
CC(=O)[C@H]1CC[C@H]2[C@@H]3CC[C@H]4C[C@](C)(O)CC[C@]4(C)[C@H]3CC[C@]12C,3.49% (inactive),
CC(C)=CCOc1c2occc2cc2ccc(=O)oc12,-2.14% (inactive),
C[C@@H]1O[C@@H](O[C@H]2C[C@@H](O)[C@]3(CO)[C@H]4[C@H](O)C[C@]5(C)[C@@H](C6=CC(=O)OC6)CC[C@]5(O)[C@@H]4CC[C@]3(O)C2)[C@H](O)[C@H](O)[C@H]1O,-1.44% (inactive),
CC[C@@H](CO)NC(=O)[C@@H]1C=C2c3cccc4c3c(cn4C)C[C@H]2N(C)C1,,16.8 µM (active)
COC[C@H]1OC(=O)c2coc3c2[C@@]1(C)C1=C(C3=O)C2CCC(=O)[C@@]2(C)C[C@H]1OC(C)=O (stereo partly drawn),3.61% (inactive),
Cc1cccc(C)c1NC(=O)CN1CCCC1=O,5.01% (inactive),
CCCN1CCC[C@@H]2Cc3[nH]ncc3C[C@H]21,,inactive
COc1ccc(C(CN(C)C)C2(O)CCCCC2)cc1 (stereo not drawn),3.45% (inactive),

# Test system: not listed separately
# Test: qHTS Validation Assay to Find Inhibitors of Chronic Active B-Cell Receptor Signaling (AID 485345; active = well fitted curve in the direction sought with a large enough effect in the main read-out, with a control signal flat, not every such curve was filed as active;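 also: 0% = untreated basal cells and 100% = 10 µM MG-132 proteasome inhibitor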)
# Conditions: ABC-DLBCL cells, chronic BCR signaling reporter, CBG luciferase; series mostly up to 46.1 µM; activity change: at the top concentration
# How it was run: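 TMD8 ABC-DLBCL cells with dox-inducible green luciferase–IκBα fusion and red native luciferase; compounds 46 uM–3 nM, 4 h at 37C with doxycycline in 0.5% FBS IMDM. Green/red ratio normalized to basal and 10 uM MG-132.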
Structure (SMILES),activity change,outcome
CC(O)(CS(=O)(=O)c1ccc(F)cc1)C(=O)Nc1ccc(C#N)c(C(F)(F)F)c1 (stereo not drawn),-8.45% (inactive),
CC(=O)[C@H]1CC[C@H]2[C@@H]3CC[C@H]4C[C@](C)(O)CC[C@]4(C)[C@H]3CC[C@]12C,-7.26% (inactive),
CC[C@@H](CO)NC(=O)[C@@H]1C=C2c3cccc4[nH]cc(c34)C[C@H]2N(C)C1,-3.86% (inactive),
CC(C)=CCOc1c2occc2cc2ccc(=O)oc12,-4.53% (inactive),
C[C@@H]1O[C@@H](O[C@H]2C[C@@H](O)[C@]3(CO)[C@H]4[C@H](O)C[C@]5(C)[C@@H](C6=CC(=O)OC6)CC[C@]5(O)[C@@H]4CC[C@]3(O)C2)[C@H](O)[C@H](O)[C@H]1O,16.7% (inactive),
Cc1cccc(C)c1NC(=O)CN1CCCC1=O,-3.64% (inactive),
CCCN1CCC[C@@H]2Cc3[nH]ncc3C[C@H]21,,inactive
COc1ccc(C(CN(C)C)C2(O)CCCCC2)cc1 (stereo not drawn),0.343% (inactive),
